# Bioassay records (PubChem)
# Most compounds without a hit are left out; they make up all but 5.7% or so of the library.
# GLP1R inv ag – inverse agonists of human GLP-1 receptor. Potency, µM (doses to about 38.3 µM), inactives show at the highest dose activity change, negative = inhibition, hits mostly inhibitors. HEK293 GLP-1R CRE-luciferase, luminescence, 24 h; GLP-1R form is constitutively active. 1.6% of 410,000 active. P43220; further: potency means the concentration at half of the fitted maximal effect; on the % scale 0 is the no-effect control and ±100 the full control effect; nearly all actives have a fitted effect of over 55% in size
#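 Cells are plated, allowed 12 hours at 37 deg C, then treated with compounds for 24 hr before luciferase detection reagent is added and luminescence is read after 12 min at room temperature. The HEK293 line carries constitutively active GLP-1R with a cAMP-responsive reporter.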
# HEK293 tox – cytotoxicity in counter-screen for GLP-1R inverse agonists; Potency, µM (doses to about 38.3 µM), for inactives: at the highest dose activity change, negative = inhibition, hits mostly inhibitors; 0.13% of 410,000 active; HEK293 cAMP-luciferase reporter cells, luminescence, 24 h; AID 624418;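 further: loss of luciferase light is scored as toxicity; potency means the concentration at half of the fitted maximal effect; on the % scale 0 is the no-effect control and ±100 the full control effect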
#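 Quantitative HTS format, 1536 wells, 200 cells/uL seeded. Compounds: 23 nL, 24 h, 37 °C. Detection: luciferase reagent, luminescence at 12 min RT; decreased signal taken as cytotoxic.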
# D3 antag – blocks the human D3 dopamine receptor. max response, negative = inhibition, %. P35462. 2.5% of 360,000 active. D3R cells, DiscoveRx beta-arrestin luminescence, antagonist mode; hits give low values; in the data active means max response below about -50%; inconclusive means no clear call, values can overlap the other calls; further: on the % scale 0 is the no-effect control and ±100 the full control effect
#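 Cells expressing the human receptor were seeded at 1500 cells/well, incubated overnight at 37 degrees C in 5% CO2, then exposed to library compounds with dopamine controls for 90 minutes at 37 degrees C before luminescent detection.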
# GLP1R ag – agonists of human GLP-1 receptor; 0.007% of 380,000 active; Potency, µM (highest dose often 45.6 µM), inactives show top-dose activation, actives largely listed as activators; P43220; HEK293 GLP-1R CRE-luciferase, luminescence, 4-6 h; cells express a hypersensitive GLP-1R form; further: potency means the concentration at half of the fitted maximal effect; % of control where 0% means no effect
# D3 ag – D3 dopamine receptor (human) agonism | D3R DiscoveRx beta-arrestin cells, luminescence, 90 min | max activation, % | 0.58% of 410,000 active | AID 652048; in the data active means max activation above about 30%; further: 0% is about no effect
#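 Cells at 1500/well, incubated overnight, then treated with pinned compounds (dopamine as control) for 90 min at 37 degrees C. DiscoveRx reagent added for 30 - 60 minutes at room temperature; luminescence read.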
# ClpP mod – qHTS Assay for Activators of ClpP; ATP-dependent Clp protease proteolytic subunit (Bacillus subtilis (strain 168)), P80244; purified B. subtilis ClpP, FRET peptide cleavage, 20 min; Potency, µM (highest dose often 57.5 µM), for the others: at the top dose activity change, negative = active; 1.9% of 340,000 active; active means well fitted falling curve with a large enough effect; inconclusive means small, poorly fitted or top-dose-only effect; inactive means no such curve, though single readings can be large or run the other way; further: potency means the concentration at half of the fitted maximal effect; the source files actives as falling curves though it sought activators and does not explain the sign; nearly all actives have a fitted effect of over 65% in size
#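 Buffer: 100 mM Tris/HCl pH8, 100 mM KCl, 0.05% low protease BSA, 2.5% glycerol, 0.01% Tween-20. ClpP 10 microg/mL final; 20 min RT; delta FRET normalized to ADEP and DMSO controls.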
# * marks the source's active call; other numbers are inactive results; ? = inconclusive; nt = not tested or not shown; ! = not confirmed by another sample; [ ] = remark or other dose. Unless noted, the call rests on the fitted dose curve; in most records, active means well fitted curve in the direction sought with a large enough effect; inconclusive means small, poorly fitted or top-dose-only effect, or another doubt; inactive means no such curve, though single readings can be large; an effect the other way counts as inactive or inconclusive.
SMILES,GLP1R inv ag,HEK293 tox,D3 antag,GLP1R ag,D3 ag,ClpP mod
O=C(NCC(c1ccc(F)cc1)N1CCOCC1)c1nn(-c2ccccc2)c(=O)c2ccccc12 (stereo not given),-21%,5%,-83*,-6%,-24,-4%
CCc1ccc(CN(Cc2ccco2)C(=O)c2ccc(OC)cc2)cc1,?,-4%,nt,nt,3,0%
CC(C)(NS(=O)(=O)OCC(Cl)(Cl)Cl)c1ccccc1,?,8%,2,1%,-1,0%
CCN1CCCC1CNC(=O)c1cc(N)ccc1OC (stereo not given),-20%,-5%,-52*,5%,-16,nt
COc1cc(OC)cc(C(=O)Nc2nc(CC(=O)NCc3ccc(F)cc3)cs2)c1,7.1µM*,?,6,1%,4,-1%
Cc1c(C(=O)N2CCCC2)oc2c1-c1nn(CC(=O)NCc3ccccc3Br)cc1CC2,4%,-1%,nt,nt,12,-2%
CS(=O)(=O)N1CCc2cc(C(=O)Nc3ccc(Cl)c(C(F)(F)F)c3)ccc21,10µM*,?,nt,nt,-22,?
COc1ccc(CCNC(=O)c2c(O)c3c([nH]c2=O)CCCC3)cc1,0%,-10%,-126*,-4%,2,-2%
COc1ccc(C2CC(=O)c3cc(-c4nc(-c5ccc(Cl)cc5)cs4)c(=O)[nH]c3C2)cc1OC (stereo not given),-20%,24%,nt,nt,-7,?
Clc1ccc(OCCn2c(-c3ccco3)nc3ccccc32)cc1,?,2%,?,5%,1,?
CC1(C)Cc2c(sc(NC(=O)c3ccccc3)c2C(=O)O)CO1,-16%,?,-12,-1%,-3,nt
Nc1ccc(S(=O)(=O)NN=Cc2ccccc2[N+](=O)[O-])cc1,21%,-10%,-8,15%,2,nt
Clc1ccc(CN2CCc3c([nH]c4ccccc34)C2)cc1Cl,4µM*,?,14,-10%,2,-30%
C=CCc1cccc(CNc2nc3ccccc3n2CC)c1O,5µM*,-23%,2,9%,6,-3%
O=C(NCc1ccco1)c1ccc(-c2ccc(F)c(F)c2)c2ccoc12,?,-6%,0,13%,-7,35µM*
CCC(C)NC(=O)c1ccc2nc(-c3cccs3)c(-c3cccs3)nc2c1 (stereo not given),nt,nt,nt,nt,nt,-28%
C#Cc1ccc([C@H]2C=C(C(=O)OCC=C)O[C@@H](OCC)[C@@H]2CCCO)cc1,?,21%,64,5%,62*,-2%
O=C(Nc1cccc(Br)c1)N1CCC(CN2CCCCCC2)CC1,-6%,-3%,nt,nt,-5,-6%
Cc1noc(C)c1COC(=O)c1cc(F)c(F)cc1Cl,12%,-10%,26,-2%,1,0%
CCOC(=O)c1sc(NS(=O)(=O)c2ccc(F)cc2)nc1C,-2%,-4%,15,0%,4,nt
FC(F)(F)c1cccc(N2CCN(CC3CC=CCC3)CC2)c1 (stereo not given),?,-24%,-66*,-19%,-17,-1%
COC(=O)c1ccccc1NC(=O)C1=C(C)C(=O)OC12CCC(C)CC2 (stereo not given),?,7%,nt,nt,8,-1%
CSc1nc(Oc2ccc(=O)n(C)n2)nc(N(C)C)n1,0%,7%,23,12%,2,-3%
CC(=O)O[C@@H](C[C@@H](C)C1=C2C[C@H](O)C3[C@@]4(C)CCC(=O)C(C)(C)C4CC[C@]3(C)[C@@]2(C)CC1)[C@H]1OC1(C)C (stereo not given in full),-19%,1%,10,-3%,50*,1%
Cn1cc(CCCC(=O)NCc2ccccc2)c2ccccc21,?,-5%,31,17%,-2,nt
SMILES,GLP1R inv ag,HEK293 tox,D3 antag,GLP1R ag,D3 ag,ClpP mod
O=C(Nc1ccc(-c2nc3ccccc3[nH]2)cc1)c1ccc(N2C(=O)CCC2=O)cc1,1%,73%,9,5%,-2,22µM*
Cc1ccc(CNC(=O)c2ccc(CSCc3ccccc3Cl)o2)cc1,?,9%,nt,nt,-4,0%
CC(CC(=O)Nc1ccc2c(c1)c(=O)n(C)n2-c1ccccc1F)c1ccccc1 (stereo not given),?,-30%,-90*,-2%,-22,5%
Cc1occc1C(=O)N/N=C/C=C\c1ccccc1[N+](=O)[O-],6%[7.66 µM],9%[7.66 µM],-22,9%,-7,nt
Cc1[nH]c(C)c(S(=O)(=O)Nc2ccc(OC(F)(F)F)cc2)c1C(=O)N1CCCCC1,?,-1%,-91*,7%,-9,0%
Cc1ccc(NC(=O)Cn2c(=O)n(Cc3ccccc3)c(=O)c3c(C)c(C(=O)N(C)C)sc32)c(C)c1,-11%,-21%,nt,nt,3,-5%
CCCc1ccc(Oc2cn[nH]c2-c2ccc(O)c(C)c2O)cc1,-2%,-11%,-11,13%,-11,-1%
Cc1ccc(S(=O)(=O)c2c(N)n(NC(=O)C3CC3)c3nc4ccccc4nc23)cc1,0%,14%,-13,26%,-18,33%
Cc1ccc(C)c(N2CCN(CCCNC(=O)Cn3cccc3C(=O)c3ccccc3C)CC2)c1,?,10µM*,-57*,2%,-8,nt
Cc1ccccc1NC(=O)c1sc2nc(N3CCOCC3)c3c(c2c1N)CCCC3,34%,5%,37,?,-2,4%
CC(C)Sc1nc(N)c2c3c(sc2n1)CN(C)CC3,44%,73%,-58*,26%,-14,28µM*
CCOC(=O)N1CCc2c(sc3c2c(=O)n(-c2ccc(F)cc2)c(=O)n3CC(=O)c2ccc(Cl)cc2)C1,-14%,-9%,nt,nt,8,-6%
CCC(=O)OCOc1ccc(/C=C2/CCC(CN(C)C)C2=O)cc1 (stereo not given),?,?,-87*,-8%,-10,-2%
O=C(Nc1nc2ccc(SC(F)F)cc2s1)c1ccc(NS(=O)(=O)c2ccc(F)c(F)c2)cc1,?,-15%,5,-7%,4,32µM*
CCCCSCCCNC(=O)c1cc(-c2cccnc2)nc2ccc(S(=O)(=O)N3CCC(C)CC3)cc12,15%,-5%,nt,nt,-4,1%
C#CCOCCOCCOCCNc1nc(N2CCN(C(=O)Cn3cc(CCO)nn3)CC2)nc(N2CCN(C(=O)[C@H]([C@@H](C)CC)n3cc(CCCN=C(N)N)nn3)CC2)n1,1%,10%,-3,-1%,53*,1%
CCCNC(=O)C1(C)CCCN(Cc2ccc3c(c2)OCO3)C1 (stereo not given),-21%,-7%,-55*,8%,-11,-1%
O=C1NC(=O)C2(CCCC2C(=O)O)N1 (stereo not given),11%,-10%,9,-1%,9,1%
O=C(CC1C(=O)N(c2ccccc2)C(=O)N1CCC1=CCCCC1)Nc1ccc(F)cc1 (stereo not given),10µM*,-16%,nt,nt,-5,1%
CCCOc1ccc(C(=O)Nc2cc(-c3nc4ccccc4[nH]3)ccc2C)cc1,7.1µM*,-6%,nt,nt,1,-13%
